# Inconclusive results are not listed. The source made the active and inactive calls. Rule for the calls: active = hit-call score of the fitted dose curve at least 0.9, where 1 is the maximum; inconclusive = response in the unintended direction; inactive = score below 0.9.
# What was measured:
# [1] = TOX21_p53_BLA_p2_viability: Viability Assessment in the Tox21 HCT-116 p53 Agonism Beta-lactamase Assay, Phase 2 (AID 2283591);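 note: compound exposure lasted 16 h at 37 °C; actives lower the ATP signal meaning cytotoxicity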
# In short: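 HCT-116 p53-bla cells (4000/well) rested 5 h at 37C, then received compounds in DMSO (217-fold dilution) for 16 h at 37C, 5% CO2. After the CCF4 read, CellTiter-Glo was added; ATP luminescence was read after 30 min at room temperature.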
# [2] = TOX21_p53_BLA_p3_viability: Viability Assessment in the Tox21 HCT-116 p53 Agonism Beta-lactamase Assay, Phase 3 (AID 2283593);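 note: cells exposed to compound for 16 h before reading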
# In short: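 HCT-116 cells (4000/well) rested 5 h at 37C, then got DMSO compounds by pin tool (217-fold dilution) for 16 h at 37C, 5% CO2. After the bla read, CellTiter-Glo was added and luminescence read at 30 min, room temperature.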
# [3] = TOX21_p53_BLA_p4_viability: Viability Assessment in the Tox21 HCT-116 p53 Agonism Beta-lactamase Assay, Phase 4 (AID 2283597);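 note: hits lower the luminescence signal meaning cytotoxicity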
# In short: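 Luminescent ATP readout (CellTiter-Glo, 30 min, room temperature) in the same wells as the p53 bla ratio. HCT116 cells were treated for 16 h at 37C with DMSO-dissolved compounds.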
# [4] = molecular target: Cellular tumor antigen p53 (Homo sapiens) (UniProt P04637); assay: TOX21_p53_BLA_p5_ratio: Tox21 HCT-116 p53 Agonism Beta-lactamase Assay, Ratio, Phase 5 (AID 2283599)
# In short: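 HCT-116 cells carrying a p53-inducible beta-lactamase reporter were seeded at 4000 cells/well and dosed after 5 h with compound in DMSO (217-fold dilution). After 16 h at 37C, CCF4-AM substrate was added for 2 h, and the 460/530 nm emission ratio was scored as gain-of-signal versus DMSO.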
# [5] = TOX21_p53_BLA_p5_viability: Viability Assessment in the Tox21 HCT-116 p53 Agonism Beta-lactamase Assay, Phase 5 (AID 2283600)
# In short: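 Seeded cells (4000/well) settle 5 h before compound addition. Plates then incubate 16 h at 37C, receive FRET substrate for 2 h, and finally CellTiter-Glo, with luminescence measured after a 30 min room-temperature incubation.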
# [6] = molecular target: Cellular tumor antigen p53 (Homo sapiens) (UniProt P04637); assay: TOX21_p53_BLA_p4_ratio: Tox21 HCT-116 p53 Agonism Beta-lactamase Assay, Ratio, Phase 4 (AID 2283601)
# In short: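 HCT116 cells carrying an inducible beta-lactamase reporter were plated at 4000 cells/well, rested 5 h, then exposed to compounds in DMSO (217-fold dilution) for 16 h at 37C. CCF4-AM substrate was loaded 2 h at room temperature; 460/530 nm emission ratio scored gain-of-signal versus DMSO.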
# Sequence of Cellular tumor antigen p53 (Homo sapiens) (P04637 whole entry, looked up): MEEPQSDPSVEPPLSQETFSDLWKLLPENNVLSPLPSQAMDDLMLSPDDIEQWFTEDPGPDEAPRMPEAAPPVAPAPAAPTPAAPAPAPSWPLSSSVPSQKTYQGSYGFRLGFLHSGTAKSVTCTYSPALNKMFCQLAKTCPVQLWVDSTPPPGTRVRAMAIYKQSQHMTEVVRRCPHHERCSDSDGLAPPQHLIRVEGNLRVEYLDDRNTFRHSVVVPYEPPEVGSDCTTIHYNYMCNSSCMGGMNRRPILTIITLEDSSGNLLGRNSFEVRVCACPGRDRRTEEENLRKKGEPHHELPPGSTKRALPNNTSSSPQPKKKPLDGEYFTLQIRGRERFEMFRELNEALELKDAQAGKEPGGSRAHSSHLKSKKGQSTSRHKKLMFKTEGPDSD
structure (smiles),measurement,setting,value
CC(=O)SC[C@@H](Cc1ccccc1)C(=O)NCC(=O)OCc1ccccc1,outcome,[1],inactive
same,outcome,[2],inactive
same,outcome,[3],inactive
same,outcome,[4],inactive
same,outcome,[5],inactive
same,outcome,[6],inactive
NC12CC3CC(CC(C3)C1)C2,outcome,[1],inactive
same,outcome,[2],inactive
same,outcome,[3],inactive
same,outcome,[4],inactive
same,outcome,[5],inactive
same,outcome,[6],inactive
CC(C)C(O)(c1ccc(OC(F)(F)F)cc1)c1cncnc1 (stereo not given),outcome,[1],inactive
same,outcome,[2],inactive
same,outcome,[3],inactive
same,outcome,[4],inactive
same,outcome,[5],inactive
same,outcome,[6],inactive
O=[N+]([O-])c1ccc(F)cc1F,outcome,[1],inactive
same,outcome,[2],inactive
same,outcome,[3],inactive
same,outcome,[5],inactive
C[C@H]1O[C@@H](O[C@H]2CC[C@@]3(C)[C@H](CC[C@@H]4[C@@H]3C[C@@H](O)[C@]3(C)[C@@H](C5=CC(=O)OC5)CC[C@]43O)C2)C[C@H](O)[C@@H]1O[C@H]1C[C@H](O)[C@H](O[C@H]2C[C@H](O)[C@H](O[C@@H]3O[C@H](CO)[C@@H](O)[C@H](O)[C@H]3O)[C@@H](C)O2)[C@@H](C)O1,AC50,[1],284 nM (active)
same,AC50,[2],296 nM (active)
same,AC50,[3],337 nM (active)
same,AC50,[5],353 nM (active)
O=c1[nH]ncc2ccccc12,outcome,[1],inactive
same,outcome,[2],inactive
same,outcome,[3],inactive
same,outcome,[4],inactive
same,outcome,[6],inactive
Cc1cc(Nc2ccc(O)cc2)ccc1N,outcome,[1],inactive
same,AC50,[2],46700 nM (active)
same,outcome,[3],inactive
same,outcome,[4],inactive
same,outcome,[6],inactive
CCCC(=O)O[C@]1(C(=O)COC(=O)CC)[C@@H](C)C[C@H]2[C@@H]3CCC4=CC(=O)C=C[C@]4(C)[C@@]3(F)[C@@H](O)C[C@@]21C,outcome,[1],inactive
same,outcome,[2],inactive
same,outcome,[3],inactive
same,outcome,[5],inactive
CCN(CC)C(=O)N1CCN(C)CC1,outcome,[1],inactive
same,outcome,[2],inactive
same,outcome,[3],inactive
same,outcome,[6],inactive
CC(CO)(CO)CO,outcome,[1],inactive
same,outcome,[2],inactive
same,outcome,[4],inactive
same,outcome,[5],inactive
same,outcome,[6],inactive
NC(=O)C1c2ccccc2CCc2ccccc21,outcome,[1],inactive
same,outcome,[2],inactive
same,outcome,[4],inactive
O=C(O)c1cccc(/C=C2/C[C@@H]3[C@@H](/C=C/[C@@H](O)C4CCCCC4)[C@H](O)C[C@@H]3O2)c1,outcome,[1],inactive
same,outcome,[2],inactive
same,outcome,[4],inactive
same,outcome,[5],inactive
same,outcome,[6],inactive
C=C(C)C(=O)OCCCCCCCCCCOC(=O)C(=C)C,outcome,[1],inactive
same,outcome,[2],inactive
same,outcome,[4],inactive
Cc1ccc(N(CCO)CCO)cc1,outcome,[1],inactive
same,outcome,[2],inactive
same,outcome,[4],inactive
same,outcome,[5],inactive
same,outcome,[6],inactive
CCCCCCCCCCCC(=O)N(CC)CC,outcome,[1],inactive
same,outcome,[2],inactive
same,outcome,[4],inactive
CCC(C)[O-].CCC(C)[O-].CCOC(=O)/C=C(/C)[O-].[Al+3],outcome,[1],inactive
same,outcome,[2],inactive
same,outcome,[5],inactive
CCN(CCCCOC(=O)c1ccc(OC)c(OC)c1)C(C)Cc1ccc(OC)cc1 (stereo not given),outcome,[1],inactive
same,outcome,[2],inactive
same,outcome,[3],inactive
same,outcome,[6],inactive
